Biological target: POU1 (OCT1 POU domain) (human, UniProt P14859 260-458)
Assay: EMSA-SELEX-seq; no BOB1; 20 mM Tris-HCl pH 7.6, 140 mM NaCl, 10% glycerol, 0.5 mM EDTA, 0.05% Triton X-100, 0.1 mg/mL BSA, 0.1 mg/mL poly(dI-dC), 5 mM DTT, room temperature, 20 min; high values mean tight binding
Conditions: protein: recombinant; dsDNA, one strand shown
Procedure, shortened: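 In this selection, tagged POU-domain proteins from E. coli BL21, purified under denaturing conditions and renatured, were bound to a PCR-amplified double-stranded random 35-nt library with or without coactivator protein. Reactions held 30 ng protein, 300 ng library and, where used, 28 ng coactivator protein in 20 μL Tris–HCl pH 7.6 binding buffer for 20 min at RT. Complex bands were cut from native 6% PAGE, eluted and PCR-amplified over four rounds, then Illumina-sequenced, and binding preference is the percentage of sequenced 8-mers matching a motif pattern.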

Sequence of POU1 (OCT1 POU domain) (P14859 260-458): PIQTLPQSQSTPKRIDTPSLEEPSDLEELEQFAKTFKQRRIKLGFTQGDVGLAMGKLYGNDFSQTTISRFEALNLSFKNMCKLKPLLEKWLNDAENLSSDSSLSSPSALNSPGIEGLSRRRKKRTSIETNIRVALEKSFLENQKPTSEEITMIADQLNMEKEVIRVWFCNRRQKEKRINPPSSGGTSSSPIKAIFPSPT

Row | Sequence | binding signal
1 | AAGACAAA | 0.0538 % of ANNNNAAN 8-mers
2 | ACACGAAT | 0.0347 % of ANNNNAAN 8-mers
3 | AAGTAAAG | 0.0545 % of ANNNNAAN 8-mers
4 | ATCTCAAC | 0.0252 % of ANNNNAAN 8-mers
5 | ACTTTAAA | 0.0713 % of ANNNNAAN 8-mers
6 | AATTAAAC | 0.14 % of ANNNNAAN 8-mers
7 | ACCGGAAC | 0.0137 % of ANNNNAAN 8-mers
8 | ACGAAAAA | 0.0431 % of ANNNNAAN 8-mers
9 | ACTCAAAT | 0.0889 % of ANNNNAAN 8-mers
10 | AGGGGAAC | 0.0416 % of ANNNNAAN 8-mers
11 | AGATCAAT | 0.0465 % of ANNNNAAN 8-mers
12 | AGAACAAA | 0.032 % of ANNNNAAN 8-mers
13 | ATTCGAAG | 0.0564 % of ANNNNAAN 8-mers
14 | ACATAAAA | 0.103 % of ANNNNAAN 8-mers
15 | AATTTAAA | 0.913 % of ANNNNAAN 8-mers
16 | AAGGTAAA | 0.108 % of ANNNNAAN 8-mers
17 | AGCAGAAG | 0.0233 % of ANNNNAAN 8-mers
18 | ATTGGAAG | 0.0309 % of ANNNNAAN 8-mers
19 | ATTTTAAC | 0.0812 % of ANNNNAAN 8-mers
20 | ATGCAAAA | 1.5 % of ANNNNAAN 8-mers

Row | Sequence | binding signal
21 | AACTCAAA | 0.0397 % of ANNNNAAN 8-mers
22 | ATACGAAA | 0.0698 % of ANNNNAAN 8-mers
23 | ATTGGAAT | 0.141 % of ANNNNAAN 8-mers
24 | ATTAAAAG | 0.149 % of ANNNNAAN 8-mers
25 | AGGAAAAA | 0.134 % of ANNNNAAN 8-mers
26 | AGCGCAAG | 0.013 % of ANNNNAAN 8-mers
27 | AGTAGAAC | 0.0271 % of ANNNNAAN 8-mers
28 | AAACCAAA | 0.0538 % of ANNNNAAN 8-mers
29 | ATCTTAAC | 0.0351 % of ANNNNAAN 8-mers
30 | AGACGAAT | 0.0461 % of ANNNNAAN 8-mers
31 | ACGGGAAC | 0.0225 % of ANNNNAAN 8-mers
32 | AGCACAAT | 0.0233 % of ANNNNAAN 8-mers
33 | AGCCCAAT | 0.0168 % of ANNNNAAN 8-mers
34 | ATTTTAAG | 0.108 % of ANNNNAAN 8-mers
35 | ATAGAAAA | 0.0767 % of ANNNNAAN 8-mers
36 | ACATAAAG | 0.0934 % of ANNNNAAN 8-mers
37 | AATTTAAC | 0.17 % of ANNNNAAN 8-mers
38 | ACTGGAAG | 0.021 % of ANNNNAAN 8-mers
39 | ACCGTAAG | 0.0191 % of ANNNNAAN 8-mers
